Screening results: PubChem, National Center for Advancing Translational Sciences (NCATS)
HP1b chromo inh: blocks HP1-beta chromodomain binding to methylated histone tails; P83916; AlphaScreen HP1-beta / biotin-H3K9me3 peptide binding; Potency, µM (top dose mostly 114 µM), hits mostly inhibitors; 390,000 compounds, 0.56% hits; note: nearly all actives have a fitted effect of over 70% in size
Target sequence (P83916 whole entry, looked up): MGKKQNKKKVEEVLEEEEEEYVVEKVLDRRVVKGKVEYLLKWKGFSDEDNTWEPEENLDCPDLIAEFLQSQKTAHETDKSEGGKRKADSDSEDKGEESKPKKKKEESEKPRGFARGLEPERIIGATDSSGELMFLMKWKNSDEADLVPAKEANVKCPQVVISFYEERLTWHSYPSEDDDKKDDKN
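HP1-beta protein (50 nM final) preincubated 30 min at room temperature with biotinylated H3(1-18)K9me3 peptide (50 nM) in PBS pH 7.4, 0.01% Tween-20, then compound added for 30 min. AlphaScreen streptavidin donor/nickel chelate acceptor beads (10 ug/mL final), 30 min dark, luminescence read.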
JMJD2A Tudor: inhibitors of human JMJD2A Tudor domain; O75164; AlphaScreen JMJD2A-Tudor / H3K4me3 peptide binding; Potency, µM (highest dose often 114 µM), most hits filed as inhibitors; 390,000 compounds, 4.4% hits; note: nearly all actives have a fitted effect of over 50% in size
BAZ2B block: inhibitors of human BAZ2B bromodomain | 360,000 compounds, 4.4% hits | AlphaScreen BAZ2B-H3K14Ac peptide displacement | Potency, µM (highest dose often 114 µM), hits mostly inhibitors; note: nearly all actives have a fitted effect of over 60% in size
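In this displacement format the biotinylated H3(5-23) peptide acetylated at Lys14 serves as ligand at 50 nM, with BAZ2B at 50 nM in PBS pH 7.4 containing 0.01% Tween-20. Donor and acceptor beads are 10 ug/mL final.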
PLK1 PBD block: PLK1 (human) polo-box domain binding inhibition. 360,000 compounds, 2.8% hits. Plk1 PBD binding of FITC phosphopeptide, fluorescence polarization. Potency, µM, usual class: inhibitors. P53350; note: series mostly up to about 57 µM; nearly all actives have a fitted effect of over 65% in size
Sfp inh: Sfp phosphopantetheinyl transferase inhibition. 310,000 compounds, 3.5% hits. Biochemical Sfp PPTase activity, qHTS. Potency, µM, actives largely listed as inhibitors;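 note: the enzyme is Sfp with the accession as filed and its product quenches rhodamine fluorescence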
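Sfp 15 nM + cpd, 15 min RT; start w/ rhodamine-CoA 5 uM, BHQ-2-YbbR 12.5 uM (final); 50 mM Hepes pH 7.6, 10 mM MgCl2, 0.01% NP-40, 0.01% BSA; read 525/598 nm at 0 and 30 min.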
G9a block: G9a (human) methyltransferase inhibition; Q96KQ7; G9a H3K9 monomethylation, AlphaScreen, 2 h; Potency, µM (titrated, usually from 102 µM), usual class: inhibitors; 350,000 compounds, 8.8% hits; AID 504332; note: nearly all actives have a fitted effect of over 75% in size
Target sequence (Q96KQ7 913-1193 limits assumed): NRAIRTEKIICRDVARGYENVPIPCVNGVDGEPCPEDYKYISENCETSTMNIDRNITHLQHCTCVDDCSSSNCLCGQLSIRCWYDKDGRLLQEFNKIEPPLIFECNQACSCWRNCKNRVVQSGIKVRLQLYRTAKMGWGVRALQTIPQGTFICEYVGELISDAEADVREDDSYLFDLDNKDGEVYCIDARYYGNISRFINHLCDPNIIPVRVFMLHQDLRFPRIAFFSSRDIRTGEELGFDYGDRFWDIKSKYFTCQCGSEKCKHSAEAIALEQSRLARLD
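Signal arises when biotinylated H3K9 peptide, once monomethylated, bridges streptavidin donor and antibody-captured acceptor beads. Enzyme at 20 nM was preincubated 15 min with test compounds; peptide 500 nM and SAM 20 uM then reacted for 2 h.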
Each line names hits and unclear results; the compound was inactive in the other large screens; ! = not confirmed by another sample. In the library only some 12% were active in any assay of this set; here they are far more common. Calls come from the whole dose curve; as a rule, active = well fitted curve in the direction sought with a large enough effect; inconclusive = small, poorly fitted or top-dose-only effect, or another doubt; inactive = no such curve, though single readings can be large; an effect the other way counts as inactive or inconclusive.

N#Cc1c(-c2ccc(Cl)cc2)cc(-c2cccs2)nc1SCC(=O)O	JMJD2A Tudor 28.2µM, BAZ2B block 22.4µM, PLK1 PBD block 16.8µM, Sfp inh 39.8µM, G9a block 8.91µM
Cc1[nH]n(-c2cccc([N+](=O)[O-])c2)c(=O)c1-c1ccccc1	BAZ2B block inconclusive
O=C(CSCc1ccccn1)Nc1ccccc1	none
O=c1cc(-c2ccc(O)cc2)oc2c([C@@H]3O[C@H](CO)[C@@H](O)[C@H](O)[C@H]3O)c(O)c([C@@H]3O[C@H](CO)[C@@H](O)[C@H](O)[C@H]3O)c(O)c12	G9a block inconclusive
CC(C)=CCc1c2c(c3occ(-c4ccc(O)c(O)c4)c(=O)c3c1O)C=CC(C)(C)O2	HP1b chromo inh inconclusive, JMJD2A Tudor 22µM (no result: BAZ2B block, G9a block)
Cn1cccc1/C=C1\SC(=S)N(NC(=O)c2ccccc2Cl)C1=O	BAZ2B block inconclusive
CCN(CC)CCN(C(=O)c1ccc(N2C(=O)CCC2=O)cc1)c1nc2cc3c(cc2s1)OCCO3	Sfp inh inconclusive, G9a block 50µM (no result: BAZ2B block)
CCCCNc1ccc2c3c(cccc13)C(=O)N(CCCC)C2=O	PLK1 PBD block 2.12µM, Sfp inh 28.2µM
CCOc1ccc(CCNC(=O)c2nccnc2C(=O)O)cc1OCC	BAZ2B block inconclusive, G9a block 50µM
Cc1ccc(C)c(NC(=O)CCC(=O)NNS(=O)(=O)c2ccc(Cl)cc2)c1	PLK1 PBD block inconclusive, G9a block inconclusive (no result: Sfp inh)
COc1ccccc1N1CCN(C2CCCCC2NS(=O)(=O)c2ccc(Cl)cc2)CC1 (stereo unspecified)	JMJD2A Tudor inconclusive, BAZ2B block inconclusive, PLK1 PBD block inconclusive
CC(OC(=O)c1cccs1)C(=O)Nc1nc(-c2ccccc2)cs1 (stereo unspecified)	G9a block 79.4µM
Cc1ccc(C(=O)N(Cc2ccc3c(c2)OCO3)Cc2nc3ccccc3c(=O)[nH]2)cc1	BAZ2B block inconclusive
Cc1cc(C)cc(-n2cc(C(=O)O)c(=O)cc2C)c1	BAZ2B block 79.4µM, G9a block 28.2µM
COc1cc(C[C@H]2C(=O)OC[C@@H]2Cc2ccc(OC)c(OC)c2)ccc1O	none (no result: HP1b chromo inh, JMJD2A Tudor, BAZ2B block, PLK1 PBD block, G9a block)
CCOC(=O)Cn1nnnc1CN(Cc1ccc(OC)cc1)Cc1cc2cc(CC)ccc2[nH]c1=O	Sfp inh 18µM, G9a block inconclusive
C=CCn1c(=N)n(CC(O)COc2ccccc2OC)c2ccccc21 (stereo unspecified)	none
CCCNC(=O)CCCN1C(=O)CCn2nc(-c3cccn3C)cc21	BAZ2B block inconclusive (no result: PLK1 PBD block, Sfp inh)
COc1ccc(CCNCC2C(Oc3ccc(Cl)cc3)C(=O)N2c2ccccc2C)cc1OC (stereo unspecified)	JMJD2A Tudor inconclusive, BAZ2B block inconclusive, G9a block 45µM
COc1cc2[nH]c(=S)nc(NCCCOC(C)C)c2cc1OC	JMJD2A Tudor inconclusive, BAZ2B block 50µM, G9a block 45µM
COc1cccc(CN2CCN(Cc3ccccc3C(F)(F)F)CC2)c1	HP1b chromo inh 20µM, JMJD2A Tudor 28.2µM, BAZ2B block 25.1µM, Sfp inh 56.2µM, G9a block 4.47µM
COc1ccc2[nH]c(C)c(CCNS(=O)(=O)c3cc(F)ccc3OC)c2c1	JMJD2A Tudor inconclusive, BAZ2B block inconclusive (no result: PLK1 PBD block, Sfp inh)
CC(C)=CCc1c2c(c3occ(-c4ccc(O)cc4)c(=O)c3c1O)C=CC(C)(C)O2	JMJD2A Tudor inconclusive, BAZ2B block inconclusive, G9a block 20µM!
COc1cc(/C=C/C(=O)OCC(=O)N(C)C2CCS(=O)(=O)C2)ccc1OC(F)F (stereo unspecified)	none (no result: G9a block)
CSc1ccccc1C(=O)C1CCCN(C(=O)c2cncs2)C1 (stereo unspecified)	JMJD2A Tudor 20µM, PLK1 PBD block 13µM
CC(C)Oc1ccc(C(=O)Nc2nonc2-c2ccc(OC(C)C)cc2)cc1	none (no result: PLK1 PBD block, Sfp inh)
CN(Cc1ccccc1)C(=O)c1ccccc1N(C)S(=O)(=O)c1ccccc1	none (no result: Sfp inh)
COc1ccc(Nc2oc(/C=C/c3ccc(OC)c(OC)c3)nc2C#N)cc1	none (no result: PLK1 PBD block, Sfp inh)
COc1ccc(CNC(=O)Cc2csc3nc(-c4ccc(F)cc4)cn23)cc1	none (no result: PLK1 PBD block, Sfp inh)
CC(=O)NC1C(=O)N(Cc2ccccc2)c2ccc(Br)cc21 (stereo unspecified)	PLK1 PBD block 27µM, G9a block 40µM
C=CCN1C(=O)/C(=C\C(C)=C\c2ccccc2)SC1=S	HP1b chromo inh inconclusive, JMJD2A Tudor inconclusive, BAZ2B block inconclusive
Cc1ccc(C(=O)NNC(=O)CCC(=O)Nc2cccc(Cl)c2C)cc1	Sfp inh 79µM
CCN(CC)CCCN1C(=O)C(O)=C(C(=O)c2cc3cccc(OC)c3o2)C1c1ccncc1 (stereo unspecified)	G9a block 50µM (no result: HP1b chromo inh)
